High-throughput results from PubChem.
This is a sample that favours compounds with a hit; in the whole collection about 9.5% have one here.
HPGD inh: qHTS Assay for Inhibitors of HPGD (15-Hydroxyprostaglandin Dehydrogenase); purified HPGD, NADH fluorescence kinetic, PGE2 substrate; AID 894, 2007; Potency, µM, inactives show at the highest dose activity change, negative = inhibition, usual class: inhibitors; actives 4.3% (n = 150,000); 15-hydroxyprostaglandin dehydrogenase [NAD(+)] (Homo sapiens), P15428; active means well fitted inhibition curve with a large enough effect, not every such curve was filed as active; inconclusive means small, poorly fitted or top-dose-only effect, or another doubt; inactive means no such curve, though single readings can be large or run the other way
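20 nM HPGD preincubated 15 min at room temperature with compound in 50 mM Tris-HCl pH 8, 0.01% Tween 20. Started with 1 mM NAD+ and 30 uM prostaglandin E2; NADH fluorescence (360/450 nm) read 5 times over 30-s intervals, last minus first.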
Tau fluor cs: Counterscreen qHTS for Inhibitors of Tau Fibril Formation, Fluorescence Polarization | tau K18 P301L Alexa594 fluorescence, heparin fibrillization | Potency, µM (top dose mostly 57.7 µM), for inactives: at the top dose activity change, negative = decrease | actives 0.93% (n = 280,000); further: nearly all actives have a fitted effect of over 55% in size
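Human tau K18 P301L (15 uM unlabeled, 0.24 uM Alexa 594-labeled) in 100 mM sodium acetate pH 7 with 20 uM heparin, 6 hr at 37 C. ThT 30 uM added, 1 hr ambient; Alexa 594 FP and total fluorescence read at 555/632 nm.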
Tau fibril ThT: qHTS for Inhibitors of Tau Fibril Formation, Thioflavin T Binding; recombinant tau K18 P301L, heparin-induced fibrillization, ThT fluorescence; Potency, µM (titrated, usually from 57.4 µM), inactives show at the top dose activity, negative = inhibition, usual class: inhibitors; actives 2.1% (n = 270,000); AID 1460, 2008; further: nearly all actives have a fitted effect of over 55% in size
Target sequence (P10636 561-689 P618L limits assumed): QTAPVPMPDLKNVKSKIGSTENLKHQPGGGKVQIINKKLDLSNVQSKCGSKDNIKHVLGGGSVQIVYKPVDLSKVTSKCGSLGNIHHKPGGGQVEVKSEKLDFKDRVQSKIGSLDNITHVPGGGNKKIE
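Fibril formation assay: tau K18 P301L at 15 uM with trace Alexa 594 label, heparin inducer 20 uM, pH 7 sodium acetate buffer, 37 C for 6 hr; endpoint ThT signal.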
NPSR antagonist: qHTS Assay for Antagonists of the Neuropeptide S Receptor: cAMP Signal Transduction | CHO-NPSR cells, cAMP TR-FRET, antagonist mode | Potency, µM (doses to about 38.3 µM), for the others: at the highest dose activity change, negative = inhibition, actives largely listed as inhibitors | actives 1% (n = 220,000) | AID 1461, 2008; further: nearly all actives have a fitted effect of over 50% in size
Tau fibril FP: qHTS for Inhibitors of Tau Fibril Formation, Fluorescence Polarization | K18 P301L tau heparin fibrillization, Alexa594 FP, 6 h | Potency, µM (doses to about 57.7 µM), inactives show at the top dose activity, negative = inhibition, hits mostly inhibitors | actives 0.39% (n = 280,000); further: nearly all actives have a fitted effect of over 55% in size
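Recombinant K18 P301L […], labeled with Alexa 594 at 0.24 uM over 15 uM unlabeled; heparin inducer 20 uM final; 37 C, 6 hr; FP endpoint.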
ALDH1A1 block: qHTS Assay for Inhibitors of Aldehyde Dehydrogenase 1 (ALDH1A1); Purified ALDH1A1, NADH fluorescence, propionaldehyde substrate; Potency, µM (series often up to 75.3 µM), for inactives: top-dose activity, negative = inhibition, usual class: inhibitors; actives 7.3% (n = 220,000); active means well fitted inhibition curve with a large enough effect, not every such curve was filed as active; inconclusive means small, poorly fitted or top-dose-only effect, or another doubt; inactive means no such curve, though single readings can be large or run the other way;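 further: plate controls were no enzyme wells and a reference inhibitor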
Target sequence (P00352 whole entry, looked up): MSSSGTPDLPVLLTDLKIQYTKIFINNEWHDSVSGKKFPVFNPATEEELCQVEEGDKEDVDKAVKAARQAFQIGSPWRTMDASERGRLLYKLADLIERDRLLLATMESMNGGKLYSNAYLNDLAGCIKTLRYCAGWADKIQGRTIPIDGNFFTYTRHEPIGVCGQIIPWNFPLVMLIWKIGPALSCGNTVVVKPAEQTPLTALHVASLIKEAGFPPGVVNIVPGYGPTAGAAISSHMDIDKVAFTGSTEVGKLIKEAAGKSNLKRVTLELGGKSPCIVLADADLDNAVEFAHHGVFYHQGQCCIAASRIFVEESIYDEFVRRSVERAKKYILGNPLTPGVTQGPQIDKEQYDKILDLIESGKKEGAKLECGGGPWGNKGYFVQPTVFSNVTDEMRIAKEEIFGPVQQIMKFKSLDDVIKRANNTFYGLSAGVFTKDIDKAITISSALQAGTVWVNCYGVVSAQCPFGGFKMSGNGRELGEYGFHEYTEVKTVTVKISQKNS
Starred values were filed as active, the others as inactive; [ ] = remark or other dose. Unless noted, the call rests on the fitted dose curve; in most records, active means well fitted curve in the direction sought with a large enough effect; inconclusive means small, poorly fitted or top-dose-only effect, or another doubt; inactive means no such curve, though single readings can be large; an effect the other way counts as inactive or inconclusive. Unless noted, on the % scale 0 is the no-effect control and ±100 the full control effect; potency means the concentration at half of the fitted maximal effect.

Results for O=C1NC(=S)N(Cc2ccco2)C(=O)/C1=C\c1cccs1 ?
Tau fluor cs: inconclusive; Tau fibril ThT: 13µM*; NPSR antagonist: -15%; Tau fibril FP: inconclusive; ALDH1A1 block: 18µM*

How did CC[n+]1c(/C=C/C=C/c2ccc(N(C)C)cc2)sc2ccccc21 do in these assays?
Tau fluor cs: 10µM*[quencher]; Tau fibril ThT: 1.1µM*; NPSR antagonist: inconclusive; Tau fibril FP: 6.3µM*

What do the screens show for `Cc1cccc(N2C(=O)NC(=O)/C(=C/c3ccc(N4CCOCC4)cc3)C2=O)c1`?
Tau fluor cs: -16%; Tau fibril ThT: inconclusive; NPSR antagonist: -14%; Tau fibril FP: -11%; ALDH1A1 block: 11µM*

What do the screens show for `COC(=O)C1=Nc2ccccc2/C1=C\c1c(O)n(-c2ccc(OC)cc2)c(=O)[nH]c1=O`?
HPGD inh: -11%; Tau fluor cs: inconclusive; Tau fibril ThT: inconclusive; NPSR antagonist: -29%[46.1 µM]; Tau fibril FP: inconclusive; ALDH1A1 block: 22µM*

Results for O=CC1=C(N2CCOCC2)/C(=C\c2ccccc2)CC1 ?
Tau fluor cs: -24%; Tau fibril ThT: inconclusive; NPSR antagonist: 9%; Tau fibril FP: -2%; ALDH1A1 block: 3.5µM*

What do the screens show for `Brc1cccc(-c2ccccc2)c1`?
HPGD inh: -2%; ALDH1A1 block: 10%

What do the screens show for `O=C(O)Cc1cccnc1C(=O)O`?
HPGD inh: -3%; Tau fluor cs: -8%; Tau fibril ThT: inconclusive; Tau fibril FP: -10%; ALDH1A1 block: 13%

Results for Cc1cccc(-n2c(/C=C\c3cccc(Br)c3)nc3ccccc3c2=O)c1 ?
Tau fluor cs: 9%; Tau fibril ThT: 3%; Tau fibril FP: 9%

How did O=c1c2ccccc2nc(/C=C/c2ccc(O)cc2)n1-c1cccc(O)c1 do in these assays?
Tau fluor cs: -23%; Tau fibril ThT: 3%; NPSR antagonist: -13%; Tau fibril FP: 0%; ALDH1A1 block: inconclusive

Results for COc1nc2ccccc2c(=O)n1-c1ccc(Cl)cc1 ?
HPGD inh: -9%; Tau fluor cs: 11%; Tau fibril ThT: 8%; NPSR antagonist: -7%; Tau fibril FP: 4%; ALDH1A1 block: 4%

How did CC(=O)NC(Cc1ccc(N(CCCl)CCCl)cc1)C(=O)NC(CC(C)C)C(=O)O (centres undefined) do in these assays?
Tau fluor cs: 5%; Tau fibril ThT: 7%; NPSR antagonist: -29%; Tau fibril FP: 3%; ALDH1A1 block: 2.2µM*

What do the screens show for `CCCCn1c(O)c(C(CC)=Nc2ccc(OC)cc2OC)c(=O)[nH]c1=O`?
HPGD inh: 16µM*; Tau fluor cs: 0%; Tau fibril ThT: -5%; NPSR antagonist: -16%[46.1 µM]; Tau fibril FP: 10%; ALDH1A1 block: 5%

Results for CCCOc1ccc(N2C(=O)CC(N3CCC(O)(c4cccc(C(F)(F)F)c4)CC3)C2=O)cc1 (centres undefined) ?
HPGD inh: -8%; Tau fluor cs: -2%; Tau fibril ThT: -9%; NPSR antagonist: -1%[46.1 µM]; Tau fibril FP: 0%; ALDH1A1 block: inconclusive

What do the screens show for `C=C(COC(C)=O)CC1CC(O)[C@]2(C)OC3CC4OC5C[C@]6(C)O[C@]7(C)CCC8OC9C[C@]%10(C)OC%11C(C)=CC(=O)OC%11CC%10OC9C[C@@H](C)C8OC7CC6O[C@]5(C)C/C=C\C4OC3CC2O1` (some centres undefined)?
Tau fluor cs: 11%; Tau fibril ThT: -10%; NPSR antagonist: -21%; Tau fibril FP: 3%

Results for C[C@H](CCC(=O)O)[C@H]1CC[C@@H]2[C@H]3CC[C@H]4C[C@H](O)CC[C@]4(C)[C@@H]3CC[C@@]21C ?
HPGD inh: 12%; Tau fluor cs: -1%; Tau fibril ThT: -5%; Tau fibril FP: 9%; ALDH1A1 block: 3%

What do the screens show for `COc1cc(/C=C(/C)[N+](=O)[O-])ccc1OCc1ccccc1Cl`?
HPGD inh: 10µM*; Tau fluor cs: -7%; Tau fibril ThT: inconclusive; NPSR antagonist: inconclusive; Tau fibril FP: -3%; ALDH1A1 block: 2.8µM*

What do the screens show for `Cc1cccc(N2C(=O)NC(=O)/C(=C/c3ccc(-c4ccc(C(=O)O)c(Cl)c4)o3)C2=O)c1`?
Tau fluor cs: -10%; Tau fibril ThT: inconclusive; NPSR antagonist: 1%; Tau fibril FP: -5%; ALDH1A1 block: 4%

What do the screens show for `COc1cc(C(=O)NCCSc2c(-c3ccccc3)[nH]c3ccccc23)cc(OC)c1OC`?
Tau fluor cs: 8.9µM*[quencher]; Tau fibril ThT: -9%; Tau fibril FP: -2%

What do the screens show for `COc1ccc(-n2cnc3cc(C(=O)N4CCC5(CC4)OCCO5)ccc32)cc1`?
Tau fluor cs: -7%; Tau fibril ThT: -5%; NPSR antagonist: 23%; Tau fibril FP: -2%; ALDH1A1 block: inconclusive

How did O=C1c2ccccc2C(=O)c2ccccc21 do in these assays?
HPGD inh: -5%; Tau fluor cs: -3%; Tau fibril ThT: 7%; Tau fibril FP: -1%; ALDH1A1 block: 1%

How did CC1=NN(c2ccccc2)C(=O)C1=C(C)C do in these assays?
Tau fluor cs: inconclusive; Tau fibril ThT: 11µM*; NPSR antagonist: 6%; Tau fibril FP: -9%; ALDH1A1 block: inconclusive

Results for COC(=O)[C@]1(C)CC[C@@]2(C)CC[C@@]3(C)C4=CCc5c(cc(O)c(O)c5C)[C@]4(C)CC[C@@]3(C)C2C1 (some centres undefined) ?
HPGD inh: 28µM*; Tau fluor cs: -5%; Tau fibril ThT: 5%; Tau fibril FP: 3%; ALDH1A1 block: 5%

How did NC(Cc1cc(O)c(O)cc1O)C(=O)O (centres undefined) do in these assays?
HPGD inh: 4.5µM*; Tau fluor cs: inconclusive; Tau fibril ThT: 14µM*; NPSR antagonist: inconclusive; Tau fibril FP: inconclusive; ALDH1A1 block: 11µM*

How did CN[C@@H](CC(C)C)C(=O)N[C@@H]1C(=O)N[C@H](CC(N)=O)C(=O)N[C@@H]2C(=O)N[C@H]3C(=O)N[C@H](C(=O)N[C@H](C(=O)O)c4cc(O)cc(O)c4-c4cc3ccc4O)[C@H](O)c3ccc(c(Cl)c3)Oc3cc2cc(c3O[C@H]2O[C@@H](CO)[C@@H](O)[C@@H](O)[C@@H]2O[C@@H]2C[C@](C)(N)[C@H](O)[C@H](C)O2)Oc2ccc(cc2Cl)[C@@H]1O do in these assays?
HPGD inh: -7%; ALDH1A1 block: 0%[20.9 µM]
